Results reported in PubChem BioAssay.
The source made the active and inactive calls.

Experiments:
[1] = system: Plasmodium falciparum Sir2 (PF13_0152, Sir2A); experiment: pfSir2 binders on small-molecule microarrays, primary screen, biochemical, small-molecule microarray, 635 nm fluorescence (AID 1098); details: small-molecule microarray binding, fluorescence 635 nm; higher = more signal;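 further: score merges spot fluorescence intensity with its signal-to-noise ratio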
[2] = small-molecule microarray binders of probe aDKK1, primary screen, biochemical, biotinylated probe, 635/667 nm fluorescence (AID 1099); details: higher = more signal;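 further: score merges 667nm spot fluorescence with signal to noise across triplicate slides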
[3] = small-molecule microarray binders of probe aCHRDL2, primary screen, biochemical, biotinylated probe, 635/667 nm fluorescence (AID 1100); details: higher = more signal
[4] = splicing luciferase reporter signal modulators, primary screen, spliceosome inhibition project, cell-based, HEK293, splice +/- reporter (AID 1101); details: luminescence, 24 h, higher = more signal, called active from +8 up or from −8 down;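 further: HEK293 cells carrying a splicing-competent luciferase reporter gene; test concentration not given here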
[5] = target: Fibroblast growth factor 10 (Homo sapiens) (UniProt O15520); experiment: FGF10 binders on small-molecule microarrays, primary screen, biochemical, small-molecule microarray, 635 nm fluorescence (AID 1102); details: FGF10 binding, fluorescence 635 nm, higher = more signal
[6] = system: glycogen synthase kinase-3 (GSK3A per assay name; protocol says GSK3B); experiment: GSK3 binders on small-molecule microarrays, primary screen, biochemical, small-molecule microarray, 635 nm fluorescence, GSK3A (AID 1103); details: small-molecule microarray binding, fluorescence 635 nm; higher = more signal; further: the record names both GSK3A and GSK3B
[7] = target: Epidermal growth factor receptor (Homo sapiens) (UniProt P00533); experiment: EGFR binders on small-molecule microarrays, primary screen, biochemical, small-molecule microarray, 635 nm fluorescence (AID 1104); details: EGFR binding, higher = more signal;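 further: score merges 667 nm emission intensity with spot signal to noise over triplicate slides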
[8] = target: Follistatin-related protein 3 (Homo sapiens) (UniProt O95633); experiment: FSTL3 binders on small-molecule microarrays, primary screen, biochemical, small-molecule microarray, 635 nm fluorescence (AID 1105); details: FSTL3 binding, higher = more signal;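 further: score merges emission near 667 nm and signal to noise per printed spot across three slides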
[9] = target: Dickkopf-related protein 1 (Homo sapiens) (UniProt O94907); experiment: DKK1 binders on small-molecule microarrays, primary screen, biochemical, small-molecule microarray, 635 nm fluorescence scan (AID 1106); details: DKK1 binding, higher = more signal;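 further: score merges emission near 667 nm with signal to noise over three replicate slides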
[10] = system: Inhibin beta A chain (activin A); experiment: INHBA (activin A) binders on microarrays, primary screen, biochemical, small-molecule microarray, 635 nm fluorescence scan (AID 1107); details: small-molecule microarray binding, higher = more signal;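 further: mouse activin A protein probed at 4.33 µg/mL on printed slides; score merges bound-protein fluorescence near 667 nm with spot signal-to-noise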
[11] = system: Human papillomavirus type 1a protein E7 (residues 44-93); experiment: HPV1a E7 fragment binders on microarrays, primary screen, biochemical, small-molecule microarray, residues 44-93, 635 nm fluorescence (AID 1108); details: small-molecule microarray binding, fluorescence 635 nm; higher = more signal;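 further: E7 fragment applied at 1 µg/mL in TBST for 1 h at 4 C; score combines spot fluorescence with its signal to noise ratio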
[12] = modulators of HCV replicon luciferase signal, primary screen, HCV replication inhibitor project, Huh7 cells, luciferase reporter (AID 1109); details: 48 h, higher = more signal;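 further: huh7 hepatoma cells harbouring a luciferase neomycin HCV replicon reporter; luciferase luminescence as measure of HCV replicon replication; test concentration not given here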
[13] = target: Left-right determination factor 2 (Homo sapiens) (UniProt O00292); experiment: LEFTY2 binders on small-molecule microarrays, primary screen, biochemical, small-molecule microarray, 635 nm fluorescence scan (AID 1110); details: LEFTY2 binding, higher = more signal
[14] = target: Calmodulin-1 (Homo sapiens) (UniProt P0DP23); experiment: CALM1 binders on microarrays, EGTA buffer, profiling panel, biochemical, small-molecule microarray, Cy5-labelled CALM1 (AID 1111); details: Cy5-CALM1 binding fluorescence, higher = more signal;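 further: labelled calmodulin applied in Tris saline Tween buffer holding calcium plus EGTA and DTT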
[15] = target: Calmodulin-1 (Homo sapiens) (UniProt P0DP23); experiment: calcium-bound CALM1 binders on microarrays, profiling panel, artefact control for SMM control-protein annotation, biochemical, small-molecule microarray, Cy5-labelled CALM1, plus calcium (AID 1112); details: Cy5-CALM1 binding fluorescence, higher = more signal;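 further: score merges spot fluorescence with signal to noise from triplicate slides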
[16] = small-molecule microarray binders of probe aWnt5a, primary screen, biochemical, biotinylated probe, 635/667 nm fluorescence (AID 1113); details: higher = more signal;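 further: score merges 667 nm fluorescence intensity with signal-to-noise per printed feature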
[17] = small-molecule microarray binders of probe aShh, primary screen, biochemical, biotinylated probe, 635/667 nm fluorescence (AID 1114); details: higher = more signal;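 further: probe is biotin-labelled aShh protein from a stem cell growth factor screen; measures binding of labelled protein to compounds printed on the slide; score merges feature fluorescence at 667 nm with signal-to-noise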
[18] = small-molecule microarray binders of probe aNog, primary screen, biochemical, biotinylated probe, 635/667 nm fluorescence (AID 1115); details: higher = more signal;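 further: probe is biotinylated aNog protein used at 0.15 µg/mL for 1 h at 4 C; z-score combines 667 nm fluorescence of each spot with its signal to noise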
[19] = target: Torsin-1A-interacting protein 1 (Homo sapiens) (UniProt Q5JTV8); experiment: LAP1 binders from COS7 cell lysate, primary screen, small-molecule microarray, 635/667 nm fluorescence (AID 1116); details: COS7-hLAP1 lysate binding, 635 nm fluorescence, higher = more signal
[20] = target: Alpha-bungarotoxin (Bungarus multicinctus) (UniProt P60615); experiment: alpha-bungarotoxin binders on microarray, profiling panel, artefact control for SMM control protein annotation, biochemical, small-molecule microarray, Alexa647 label, 635/667 nm fluorescence (AID 1117); details: alpha-BTX-A647 binding fluorescence, higher = more signal
Alpha-bungarotoxin (Bungarus multicinctus), sequence (P60615 whole entry, looked up): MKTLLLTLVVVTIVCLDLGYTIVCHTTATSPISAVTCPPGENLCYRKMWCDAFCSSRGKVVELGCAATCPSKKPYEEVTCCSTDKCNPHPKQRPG

Dickkopf-related protein 1 (Homo sapiens), sequence (O94907 whole entry, looked up): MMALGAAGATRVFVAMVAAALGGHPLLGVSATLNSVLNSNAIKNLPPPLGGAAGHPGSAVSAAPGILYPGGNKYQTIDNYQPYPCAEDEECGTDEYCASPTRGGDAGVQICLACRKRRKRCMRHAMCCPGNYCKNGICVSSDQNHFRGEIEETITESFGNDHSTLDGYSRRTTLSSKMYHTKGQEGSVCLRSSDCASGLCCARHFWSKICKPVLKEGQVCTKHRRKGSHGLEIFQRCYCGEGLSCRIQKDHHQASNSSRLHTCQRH
Epidermal growth factor receptor (Homo sapiens), sequence (P00533 whole entry, looked up): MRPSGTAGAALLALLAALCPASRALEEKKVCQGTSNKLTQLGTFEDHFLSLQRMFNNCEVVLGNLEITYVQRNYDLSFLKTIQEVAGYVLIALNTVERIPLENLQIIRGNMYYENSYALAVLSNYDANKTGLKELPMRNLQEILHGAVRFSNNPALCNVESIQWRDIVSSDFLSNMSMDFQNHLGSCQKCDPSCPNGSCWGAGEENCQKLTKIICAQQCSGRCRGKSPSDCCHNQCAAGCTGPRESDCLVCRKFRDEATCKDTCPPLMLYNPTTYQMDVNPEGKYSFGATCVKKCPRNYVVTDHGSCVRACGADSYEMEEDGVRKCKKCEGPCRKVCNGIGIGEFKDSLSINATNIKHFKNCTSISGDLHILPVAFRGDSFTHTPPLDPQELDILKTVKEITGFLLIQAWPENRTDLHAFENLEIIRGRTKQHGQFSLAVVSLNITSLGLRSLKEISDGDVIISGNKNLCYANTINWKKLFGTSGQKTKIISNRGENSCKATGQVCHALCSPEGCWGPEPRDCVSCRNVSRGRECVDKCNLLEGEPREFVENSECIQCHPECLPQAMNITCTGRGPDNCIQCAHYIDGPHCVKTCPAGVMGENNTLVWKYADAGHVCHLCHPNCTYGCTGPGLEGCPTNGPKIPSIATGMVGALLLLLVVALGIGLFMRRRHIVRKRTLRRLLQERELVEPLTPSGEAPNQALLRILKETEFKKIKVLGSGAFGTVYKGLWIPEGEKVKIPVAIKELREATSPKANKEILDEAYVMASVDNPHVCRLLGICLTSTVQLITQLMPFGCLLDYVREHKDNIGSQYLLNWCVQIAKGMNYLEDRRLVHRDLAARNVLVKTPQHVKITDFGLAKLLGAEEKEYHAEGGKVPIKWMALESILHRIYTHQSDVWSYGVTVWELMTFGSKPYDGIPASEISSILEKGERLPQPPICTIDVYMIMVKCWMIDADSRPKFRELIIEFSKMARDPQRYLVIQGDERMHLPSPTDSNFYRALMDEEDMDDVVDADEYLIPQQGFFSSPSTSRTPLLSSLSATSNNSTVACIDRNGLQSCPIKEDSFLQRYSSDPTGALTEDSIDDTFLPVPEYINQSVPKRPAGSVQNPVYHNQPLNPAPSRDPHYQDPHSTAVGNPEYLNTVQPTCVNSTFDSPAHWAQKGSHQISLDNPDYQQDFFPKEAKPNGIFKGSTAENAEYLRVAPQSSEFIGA
Torsin-1A-interacting protein 1 (Homo sapiens), sequence (Q5JTV8 whole entry, looked up): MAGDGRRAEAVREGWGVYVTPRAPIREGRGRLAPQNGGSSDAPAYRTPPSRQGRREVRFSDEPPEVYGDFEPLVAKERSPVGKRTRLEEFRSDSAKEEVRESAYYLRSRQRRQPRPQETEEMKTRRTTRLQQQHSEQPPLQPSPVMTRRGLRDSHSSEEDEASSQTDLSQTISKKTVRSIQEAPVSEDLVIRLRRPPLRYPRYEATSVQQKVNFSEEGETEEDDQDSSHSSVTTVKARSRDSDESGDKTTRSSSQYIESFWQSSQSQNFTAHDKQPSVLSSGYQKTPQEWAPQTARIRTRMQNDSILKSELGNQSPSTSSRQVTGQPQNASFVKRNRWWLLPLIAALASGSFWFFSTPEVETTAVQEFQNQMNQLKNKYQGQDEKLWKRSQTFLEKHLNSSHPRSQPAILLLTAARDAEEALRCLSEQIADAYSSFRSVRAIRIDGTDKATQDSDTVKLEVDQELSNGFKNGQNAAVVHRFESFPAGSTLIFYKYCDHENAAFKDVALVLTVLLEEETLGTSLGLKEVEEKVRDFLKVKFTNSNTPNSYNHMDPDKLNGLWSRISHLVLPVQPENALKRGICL
Left-right determination factor 2 (Homo sapiens), sequence (O00292 whole entry, looked up): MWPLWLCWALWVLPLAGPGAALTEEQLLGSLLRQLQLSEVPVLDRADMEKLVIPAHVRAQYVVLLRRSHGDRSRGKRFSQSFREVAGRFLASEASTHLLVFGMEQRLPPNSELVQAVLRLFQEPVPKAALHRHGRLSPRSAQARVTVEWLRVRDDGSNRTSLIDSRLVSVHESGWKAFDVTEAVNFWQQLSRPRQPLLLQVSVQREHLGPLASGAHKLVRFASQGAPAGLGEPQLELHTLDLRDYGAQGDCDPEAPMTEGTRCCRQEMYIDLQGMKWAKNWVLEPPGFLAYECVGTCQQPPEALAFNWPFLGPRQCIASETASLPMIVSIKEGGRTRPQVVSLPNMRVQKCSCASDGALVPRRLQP
Follistatin-related protein 3 (Homo sapiens), sequence (O95633 whole entry, looked up): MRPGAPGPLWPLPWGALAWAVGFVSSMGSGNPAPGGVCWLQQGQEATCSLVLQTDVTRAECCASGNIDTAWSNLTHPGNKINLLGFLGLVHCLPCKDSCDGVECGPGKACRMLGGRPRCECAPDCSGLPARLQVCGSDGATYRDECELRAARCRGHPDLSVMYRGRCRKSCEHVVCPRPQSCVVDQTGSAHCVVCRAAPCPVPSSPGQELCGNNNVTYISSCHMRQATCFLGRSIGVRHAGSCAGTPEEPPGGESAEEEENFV
Fibroblast growth factor 10 (Homo sapiens), sequence (O15520 whole entry, looked up): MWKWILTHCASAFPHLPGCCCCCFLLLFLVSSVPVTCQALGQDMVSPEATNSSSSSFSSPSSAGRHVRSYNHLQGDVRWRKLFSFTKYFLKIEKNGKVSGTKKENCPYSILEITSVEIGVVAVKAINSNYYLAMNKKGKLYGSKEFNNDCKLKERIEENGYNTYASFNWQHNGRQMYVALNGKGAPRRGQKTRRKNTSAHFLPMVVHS

Row | Compound | composite z-score [1] | composite z-score [2] | composite z-score [3] | z-score [4] | composite z-score [5] | composite z-score [6] | composite z-score [7] | composite z-score [8] | composite z-score [9] | composite z-score [10] | composite z-score [11] | z-score [12] | composite z-score [13] | composite z-score [14] | composite z-score [15] | composite z-score [16] | composite z-score [17] | composite z-score [18] | composite z-score [19] | composite z-score [20]
1 | CC(C)[C@@H](CO)NC(=O)[C@H]1[C@@H](c2ccccc2)N(c2ccccc2)O[C@@H]1C | 0.008 | -0.343 | -0.343 | -0.18 (inactive) | -0.123 | -0.418 | -0.0881 | -0.218 | 0.227 | 0.197 | 0.0503 | 0.0505 | 0.28 | -0.31 | -0.354 | -0.148 | -0.186 | -0.181 | 0.382 | 0.0366
2 | C=CCN1C(=O)[C@]2(O[C@H](CCO)[C@@H]([Si](C)(C)c3ccc(OC)cc3)[C@@H]2C)c2cc(N3C(=O)c4cccc5cccc3c45)ccc21 | 1.18 | 0.0458 | 0.151 | -2.45 (inactive) | 0.446 | 0.398 | -0.0841 | 0.286 | -0.255 | 0.552 | 1.17 | -5.11 | 0.164 | 0.719 | 0.124 | -0.159 | 0.0639 | -0.338 | 0.374 | 0.3
3 | C=CCOC(=O)[C@H]1[C@@H]2C(=O)O[C@@H](c3ccccc3)[C@@H](c3ccccc3)N2[C@@H](c2ccc(OCCOC(=O)[C@@H]3C[C@@H]4C(=O)N5CCC[C@H]5C(=O)N4[C@@H]3c3cccc(OCCO)c3)cc2)[C@]12C(=O)Nc1ccccc12 | 1.19 | -0.0198 | 0.0715 | -0.978 (inactive) | 1.12 | 1.31 | 0.5 | 0.895 | 0.651 | 0.563 | 0.862 | -1.24 | 0.91 | 0.551 | 0.0319 | 0.0079 | 0.0381 | -0.378 | 0.834 | 1.34
4 | COc1ccc(CCN2C(=O)[C@@]3(c4ccc([N+](=O)[O-])cc4)CC(=O)N(C4CCCCC4)[C@@H]3c3ccc(CO)cc32)cc1 | 0.582 | 0.274 | 0.181 | -0.0884 (inactive) | 0.586 | 0.711 | -0.267 | 1.2 | 1.48 | 0.889 | 0.106 | 0.431 | 0.636 | -0.574 | -0.747 | 0.0495 | -0.229 | -0.33 | 0.341 | -0.167
5 | COc1ccc(C(=O)Nc2cccc(CN3C(=O)[C@]4(O[C@H](CCO)[C@@H]([Si](C)(C)c5ccc(OC)cc5)[C@@H]4C)c4ccccc43)c2)cc1 | 1.44 | 0.541 | 0.223 | 1.3 (inactive) | 0.691 | 0.901 | 0.0077 | 0.742 | 0.331 | 1.26 | 1.28 | -5.16 | 0.442 | 0.123 | 0.0559 | 0.0194 | -0.133 | 0.6 | 0.603 | 0.805
6 | [N-]=[N+]=NCc1ccccc1C[C@]1(C(=O)O)N=C(c2ccc(OCCCO)cc2)O[C@H]1c1ccccc1N=[N+]=[N-] | 1.17 | 0.621 | 0.435 | -3.66 (inactive) | 1.12 | 1.16 | 0.386 | 0.737 | 0.0572 | 0.303 | 1.18 | -1.11 | 0.11 | 1.23 | 0.0606 | 0.0919 | 0.0639 | 1.59 | 1.46 | 1.76
7 | CCOC(=O)[C@H]1C/C=C/C[C@H](C(=O)OCC)C(=O)O[C@H]2[C@@H](OC)O[C@H](CO)[C@@H](OC(=O)Nc3cccc(F)c3)[C@@H]2OC1=O | 1.39 | -0.438 | -0.174 | 0.68 (inactive) | 0.687 | 0.327 | -0.226 | -0.0088 | 0.254 | 0.519 | 1.14 | -3.56 | -0.169 | -0.192 | -0.273 | -0.0243 | 0.0818 | 1.93 | 0.556 | 0.729
8 | C=CCOC(=O)[C@@H]1[C@H]2C(=O)O[C@H](c3ccccc3)[C@H](c3ccccc3)N2[C@H](c2ccc(OCCOC(=O)[C@@H]3C[C@@H]4C(=O)N5CCC[C@H]5C(=O)N4[C@@H]3c3ccc(O)cc3)cc2)[C@@]12C(=O)Nc1ccc(I)cc12 | 0.544 | -0.627 | -0.257 | -1.98 (inactive) | 0.624 | 1.3 | 0.555 | 0.913 | 0.794 | -0.495 | 1.33 | -0.64 | 0.761 | 2.06 | 0.481 | -0.145 | -0.0793 | -0.331 | 1.4 | 0.327
9 | CCCN1C(=O)[C@]2(CCS(=O)(=O)c3ccccc3)N=C(c3ccc(OCCCO)cc3)O[C@@H]2c2ccccc21 | 1.19 | 0.0947 | 0.766 | -0.707 (inactive) | 0.533 | 1.32 | 0.0338 | 1.05 | 0.125 | 0.916 | 1.42 | -2.49 | 0.16 | 3.15 | -0.0613 | -0.0643 | 0.0893 | -0.153 | 1.74 | 1.14
10 | COCCOC(=O)N1C(=O)[C@@]2(c3cc(C#CCCO)ccc31)[C@H](C(=O)Nc1nc3ccccc3s1)[C@H]1C(=O)O[C@H](c3ccccc3)[C@H](c3ccccc3)N1[C@@H]2c1ccc(OCCO)cc1 | 1.27 | 0.385 | -0.284 | -0.021 (inactive) | 1.11 | 0.687 | 0.432 | 1.2 | 0.31 | 0.0763 | 1.32 | -1.81 | 0.774 | 1.08 | -0.263 | 0.115 | 0.0898 | -0.22 | 1.14 | 0.772
